The results in this text go back to PubChem BioAssay (NCATS).

Records with an inconclusive call do not appear. A number with no mark means an inactive call. The source made the active and inactive calls. The call rests on the fitted dose curve; in most records, active means well fitted activation curve with a large enough effect; inconclusive means small, poorly fitted or top-dose-only effect; inactive means no such curve, though single readings can be large or run the other way.
Potency means the concentration at half of the fitted maximal effect.

Sequence of Cellular tumor antigen p53 (Homo sapiens) (P04637 whole entry, looked up): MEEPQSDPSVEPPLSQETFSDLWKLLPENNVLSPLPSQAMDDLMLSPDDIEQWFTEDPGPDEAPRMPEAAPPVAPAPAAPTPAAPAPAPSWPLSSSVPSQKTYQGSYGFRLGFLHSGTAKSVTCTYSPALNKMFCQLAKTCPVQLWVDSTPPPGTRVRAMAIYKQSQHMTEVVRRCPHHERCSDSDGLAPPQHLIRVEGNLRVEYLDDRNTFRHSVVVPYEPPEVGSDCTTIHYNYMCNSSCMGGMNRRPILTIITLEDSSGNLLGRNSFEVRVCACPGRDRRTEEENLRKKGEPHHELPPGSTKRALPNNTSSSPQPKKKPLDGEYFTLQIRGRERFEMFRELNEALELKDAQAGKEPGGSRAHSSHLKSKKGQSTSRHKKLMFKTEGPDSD

The target in the test is Cellular tumor antigen p53 (Homo sapiens) (UniProt P04637). In words: Primary qHTS for small molecule compounds that upregulate eGFP-tagged delta133p53alpha (in N-terminal) cells. (AID 2060322). Further: nearly all actives have a fitted effect of over 75% in size.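 On activation: series mostly up to about 56 µM; 0% = DMSO vehicle and 100% = reference activator.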 The settings on record: NCI-H358 eGFP-delta133p53alpha fluorescence, 24 h; activation: hits give high values. Summed up:
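NCI-H358 cells pre-induced 24 h with 10 ng/ml doxycycline to express N-terminal eGFP-delta133p53alpha, then dosed 24 h at 37C without doxycycline; fixed, Hoechst-stained, GFP intensity by laser scanning cytometry, normalized to DMSO (0%) and 57.5 uM 5-azacytidine (100%).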
(qHTS replaces the single test concentration by a dilution series.)
Consider `CC1CC[C@]2(C(=O)O)CC[C@]3(C(=O)O)C(=CCC4[C@@]5(C)CC[C@H](OC6OC(C)C(O)C(OC7OC(CO)C(O)C(O)C7O)C6O)C(C)(C)C5CC[C@]43C)C2C1C` (stereo not given in full), for which the activation is -8.04%. With H-DPPDPDRFYGMM-NH2, the activation was -11%. As to `CCCCC1CCN(CCCC(=O)c2ccccc2C)CC1`, the activation is 17%. As for `C=C1C(=O)OC2/C=C(\CO)CC/C=C(\C=O)CC(OC(=O)CC(C)C)C12` (stereo not given), the Potency was 14.8 µM (active). `CO[C@@H]1CC[C@H](OC[C@]2(COC(=O)c3ccc(C)[nH]3)[C@H](OC(C)=O)CC[C@@]3(C)[C@@H]4CC=C(C)[C@@H](C5=C(O)C(=O)OC5O)[C@]4(C)CC[C@@H]32)O[C@H]1C` (stereo not given in full): the activation is 0%. `CC1(C)CC[C@]2(C(=O)O)CC[C@]3(C)C(=CCC4[C@@]5(C)CCC(O[C@@H]6OC[C@H](O)[C@H](O)[C@H]6O[C@@H]6O[C@H](CO)[C@@H](O)[C@H](O)[C@H]6O)[C@@](C)(CO)C5CC[C@]43C)[C@@H]2C1` (stereo not given in full): the activation is 14.3%. Turning to `COc1cc(/C=C/C(=O)O[C@H]2C[C@@H]3C(C(=O)O)=CO[C@@H](O[C@@H]4O[C@H](CO)[C@@H](O)[C@H](O)[C@H]4O)[C@@H]3[C@H]2C)ccc1O`, the activation is -2.29%.

Regarding `COCCN(C)Cc1ccc2nc3sc(C(=O)N(C)C4CCCCC4)cn3c2c1`, the activation was 15.7%. On the same count and under the same terms, the figure for `Cn1nc(C(C)(C)C)cc1C(=O)N[C@@H](Cc1cccc(Cl)c1)C(=O)NCC#N` is -7%; for `C=C1C(O)C[C@@H]2C(C(=O)O)=CO[C@@H](O[C@@H]3O[C@H](CO)[C@@H](O)[C@H](O)[C@H]3OC(=O)c3ccc(O)cc3)[C@H]12` (stereo not given in full) it is 9.82%. On to `Cc1c(CN2CCN(C(=O)C(C)O)CC2)sc2c(N3CCOCC3)nc(-c3cnc(N)nc3)nc12` (stereo not given), for which the Potency is 12 µM (active). As to `CC1=CC(=O)CC(C)(C)C1CCC(C)O[C@@H]1O[C@H](CO[C@@H]2OC[C@@H](O)[C@H](O)[C@H]2O)[C@@H](O)[C@H](O)[C@H]1O` (stereo not given in full), the activation is -10.7%. On the same count and under the same terms, to `C=C1CC23CCC4[C@@](C)(CCC[C@@]4(C)C(=O)O)C2CCC1C3` (stereo not given in full) belongs 6.25%; to `COc1ccc([C@H]2Cc3cccc(O)c3C(=O)O2)cc1OC`, 6.87%. On the same count and under the same terms, the figure for `CC1(C)CC23[C@@H]4CC(=O)[C@@H]2COC(=O)[C@@H]3CC[C@H]41` is -5.36%; for `COc1c(C)c(OCC=C(C)C)cc2c1COC2=O` it is -0.763%; for `COC(=O)[C@]1(C)CCC[C@@]2(C)C(=O)CC[C@H]3C(=O)C=C(CC[C@@H]21)C3O` (stereo not given in full) it is 1.53%. `C[C@@H]1[C@H]2[C@H](O[C@@H]3O[C@H](CO)[C@@H](O)[C@H](O)[C@H]3O)OC=C(C(=O)O)[C@H]2C[C@@H]1OC(=O)/C=C/c1ccc(O)cc1`: the activation was 18.8%.

Consider `CC1(C)CCCC2(C)c3c4c(c(=O)oc(=O)c3=CCC12)=CCC1C(C)(C)CCCC41C` (stereo not given), for which the activation was -8.04%.

On to `Cn1c(=O)c2nc(/C=C/c3cccc(Cl)c3)n(C)c2n(C)c1=O`, for which the activation was -2.33%. For `CC1(C)Oc2ncnc(N)c2N=C1c1ccc(C2CCC(CC(=O)O)CC2)cc1` (stereo not given), the activation was -4.46%.

As to `C[C@@H]1O[C@@H](O[C@H]2[C@H](O)[C@@H](O[C@@H]3O[C@H](CO)[C@@H](O)[C@H](O[C@@H]4O[C@H](CO)[C@@H](O)[C@H](O)[C@H]4O)[C@H]3O)[C@H](O[C@H]3CC[C@@]4(C)C(=CC[C@@H]5C4CC[C@@]4(C)C5C[C@@H]5OC6(CC[C@@](C)(CO[C@@H]7O[C@H](CO)[C@@H](O)[C@H](O)[C@H]7O)O6)[C@@H](C)[C@@H]54)C3)O[C@@H]2CO)[C@H](O)[C@H](O)[C@H]1OC1OC(CO)C(O)C(O)C1O` (stereo not given in full), the activation was 13%. Still for that read-out and setting: the figure for `CC(C)c1cc(-c2ccc(F)c3ccccc23)nc(N)n1` is -13.4%; for `OCC(CO[C@@H]1O[C@H](CO)[C@@H](O)[C@H](O)[C@H]1O)c1ccc2c(c1)OCO2` (stereo not given in full) it is 24.1%. On to `COc1ccc(C(OC2OC(CO)C(O)C(O)C2O)C(C)O)cc1` (stereo not given), for which the activation was 9.82%. The same measure, in the same setting: to `CC(=O)O[C@H]1CC[C@@]2(C)C(CC[C@@H](C)[C@]23Cc2c(O)cc4c(c2O3)CN([C@@H](CCC(=O)O)C(=O)O)C4=O)C1(C)C` (stereo not given in full) belongs 0.763%.

Regarding `N#C/C(=C1\Nc2ccccc2S1)c1ccnc(NCCc2cccnc2)n1`, the Potency is 19 µM (active). Take `C/C=C/C=C/C1=C2C(=O)C3(C)C4C(C(=O)CC(O)/C=C/C)=C(O1)C1(C)C2C2(C)OC1(O)C4(C)OC23O` (stereo not given): the activation is -2.68%.

For the compound `CC1(C)CCC2(C(=O)OC3OC(CO)C(O)C(O)C3O)CCC3(C)C(=CCC4C5(C)CCC(OC6OC(C(=O)O)C(OC7OC(CO)C(O)C(O)C7O)C(OC7OC(CO)C(O)C(O)C7O)C6O)C(C)(C)C5CCC43C)C2C1` (stereo not given), the activation is -5.34%. As for `CC(=O)O[C@H]1CC2C(COC(=O)CC(C)C)=CO[C@@H](OC(=O)CC(C)C)C2[C@]12CO2` (stereo not given in full), the Potency was 10.4 µM (active).

In the case of `C=C1CCC2C(C)(C(=O)OC)CCCC2(C)C1CCC(C)CC(=O)O` (stereo not given), the activation is -13%. On the same count and under the same terms, to `O=C1C[C@@]2(C(=O)N1)C(=O)N(Cc1ccc(Br)cc1F)C(=O)c1cccn12` belongs -11.7%; to `C[C@]1(CO)CN(c2cc(C(=O)Nc3ccc4c(c3)-c3c(c(C(N)=O)nn3-c3ccc(F)cc3)CC4)c(Cl)cn2)C[C@@]1(C)CO`, 21.4%; to `C=CC(C)(C)C12CC3C(=O)NC(Cc4cnc[nH]4)C(=O)N3C1Nc1ccccc12` (stereo not given), 13.4%. The same measure, in the same setting: to `C[C@H]1CC[C@@]2(OC1)O[C@H]1CC3C4CC[C@H]5C[C@@H](O)CC[C@]5(C)C4CC(=O)[C@]3(C)[C@H]1[C@@H]2C` (stereo not given in full) belongs 25.9%. As for `C=C(C(=O)O)C1CC2=C(C)C(=O)CC2C(C)CC1O` (stereo not given), the Potency was 12 µM (active). In the case of `CCc1cc(CN2CC(C(=O)O)C2)sc1-c1noc(-c2ccc(Oc3ccccc3)cc2)n1`, the activation was -2.39%.

As to `CC(=O)O[C@H]1CC(C)(C)CC2[C@@]13[C@H](O)C[C@]1(C)[C@@]2(CCC2[C@@]4(C)CC[C@H](O[C@@H]5OC[C@H](O[C@@H]6O[C@H](CO)[C@@H](O)[C@H](O)[C@H]6O[C@@H]6OC[C@@H](O)[C@H](O)[C@H]6O)[C@H](O)[C@H]5O[C@@H]5O[C@H](CO)[C@@H](O)[C@H](O)[C@H]5O)C(C)(C)C4CC[C@]21C)O[C@@H]3O` (stereo not given in full), the activation is -7.63%. `CC1=CC(=O)CC(C)(C)[C@@]1(O)CC[C@@H](C)O[C@@H]1O[C@H](CO)[C@@H](O)[C@H](O)[C@H]1O`: the activation is 29.5%. The same measure, in the same setting: to `CC(C)=CCC[C@](C)(O[C@@H]1O[C@H](CO)[C@@H](O)[C@H](O)[C@H]1O)[C@H]1CC[C@]2(C)[C@@H]1[C@H](O)CC1[C@@]3(C)CC[C@H](O)C(C)(C)C3[C@@H](O[C@@H]3O[C@H](CO)[C@@H](O)[C@H](O)[C@H]3O)C[C@]12C` (stereo not given in full) belongs 15.3%.
